Results filed as inconclusive are left out. A call without a number means that no potency is given here. A number with no mark means an inactive call. Activity calls are given as the source filed them. The call rests on the fitted dose curve; in most records, active means well fitted curve in the direction sought with a large enough effect; inconclusive means small, poorly fitted or top-dose-only effect, or another doubt; inactive means no such curve, though single readings can be large; an effect the other way counts as inactive or inconclusive.
Legend:
[1] = biological target: Rap guanine nucleotide exchange factor 3 (Homo sapiens) (UniProt O95398); experiment: Confirmatory qHTS for agonist of cAMP-regulated guanine nucleotide exchange factor 3 (EPAC1) (AID 1645881);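 further: EPAC1 catalysed release of BODIPY-GDP from Rap1B seen as fluorescence loss; nearly all actives have a fitted effect of over 75% in size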
Chain of Rap guanine nucleotide exchange factor 3 (Homo sapiens) (O95398 whole entry, looked up): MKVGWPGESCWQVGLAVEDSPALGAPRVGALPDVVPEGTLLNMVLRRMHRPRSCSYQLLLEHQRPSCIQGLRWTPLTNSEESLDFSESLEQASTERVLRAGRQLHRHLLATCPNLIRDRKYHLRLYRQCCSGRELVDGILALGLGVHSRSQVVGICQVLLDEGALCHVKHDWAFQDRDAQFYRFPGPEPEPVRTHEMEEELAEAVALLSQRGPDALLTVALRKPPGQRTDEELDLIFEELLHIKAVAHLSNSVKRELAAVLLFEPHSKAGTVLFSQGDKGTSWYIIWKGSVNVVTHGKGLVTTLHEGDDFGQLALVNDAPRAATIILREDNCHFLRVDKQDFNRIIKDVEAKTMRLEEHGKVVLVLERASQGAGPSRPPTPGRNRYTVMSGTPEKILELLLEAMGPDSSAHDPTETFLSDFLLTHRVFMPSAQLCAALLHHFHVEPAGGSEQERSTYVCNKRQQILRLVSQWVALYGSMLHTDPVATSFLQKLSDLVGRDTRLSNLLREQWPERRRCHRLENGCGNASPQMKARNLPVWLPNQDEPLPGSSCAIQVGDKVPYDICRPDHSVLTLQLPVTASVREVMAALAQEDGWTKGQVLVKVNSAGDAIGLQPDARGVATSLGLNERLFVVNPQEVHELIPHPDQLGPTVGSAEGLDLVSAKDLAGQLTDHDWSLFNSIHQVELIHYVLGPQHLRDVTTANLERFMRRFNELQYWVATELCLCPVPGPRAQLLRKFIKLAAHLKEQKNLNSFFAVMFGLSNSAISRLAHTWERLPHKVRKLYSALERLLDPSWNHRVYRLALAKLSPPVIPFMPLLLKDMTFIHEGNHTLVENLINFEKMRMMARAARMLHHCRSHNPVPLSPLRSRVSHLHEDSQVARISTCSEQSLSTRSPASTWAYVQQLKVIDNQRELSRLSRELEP

[2] = biological target: Rap guanine nucleotide exchange factor 4 (Homo sapiens) (UniProt Q8WZA2); experiment: Confirmatory qHTS for agonist of cAMP-regulated guanine nucleotide exchange factor 4 (EPAC2) (AID 1645884);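 further: nucleotide exchange releases bodipy-GDP from Rap1 and this lowers its fluorescence; nearly all actives have a fitted effect of over 65% in size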
Chain of Rap guanine nucleotide exchange factor 4 (Homo sapiens) (Q8WZA2 whole entry, looked up): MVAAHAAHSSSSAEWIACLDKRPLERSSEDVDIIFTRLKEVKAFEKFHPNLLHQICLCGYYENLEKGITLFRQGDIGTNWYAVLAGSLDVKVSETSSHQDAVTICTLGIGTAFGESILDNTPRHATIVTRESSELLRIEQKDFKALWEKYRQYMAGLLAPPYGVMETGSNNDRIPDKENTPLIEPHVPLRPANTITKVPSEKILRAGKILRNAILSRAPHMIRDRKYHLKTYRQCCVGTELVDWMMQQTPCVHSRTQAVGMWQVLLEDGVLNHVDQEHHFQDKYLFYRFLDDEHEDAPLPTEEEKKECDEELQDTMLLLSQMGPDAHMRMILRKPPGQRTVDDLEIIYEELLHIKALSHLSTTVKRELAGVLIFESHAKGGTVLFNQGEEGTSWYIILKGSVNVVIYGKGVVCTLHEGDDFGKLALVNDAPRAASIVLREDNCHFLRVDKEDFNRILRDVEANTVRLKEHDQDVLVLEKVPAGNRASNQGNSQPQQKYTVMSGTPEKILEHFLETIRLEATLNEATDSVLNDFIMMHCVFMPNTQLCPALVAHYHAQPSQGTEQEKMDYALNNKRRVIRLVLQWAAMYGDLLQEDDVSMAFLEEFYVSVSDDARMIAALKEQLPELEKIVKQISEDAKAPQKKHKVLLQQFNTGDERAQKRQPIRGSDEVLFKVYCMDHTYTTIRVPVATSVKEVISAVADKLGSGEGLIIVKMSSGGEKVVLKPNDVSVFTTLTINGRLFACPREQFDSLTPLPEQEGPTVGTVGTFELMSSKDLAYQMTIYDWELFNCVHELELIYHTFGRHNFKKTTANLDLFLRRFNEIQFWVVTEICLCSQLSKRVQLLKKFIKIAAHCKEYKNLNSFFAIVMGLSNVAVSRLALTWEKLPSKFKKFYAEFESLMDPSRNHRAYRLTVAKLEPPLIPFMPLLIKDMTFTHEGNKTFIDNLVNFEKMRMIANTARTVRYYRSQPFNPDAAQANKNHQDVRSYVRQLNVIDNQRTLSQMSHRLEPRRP

[3] = biological target: Rap guanine nucleotide exchange factor 4 (Homo sapiens) (UniProt Q8WZA2); experiment: Confirmatory qHTS for antagonist of cAMP-regulated guanine nucleotide exchange factor 4 (EPAC2) (AID 1645885); further: nearly all actives have a fitted effect of over 25% in size; further: potency means the concentration at half of the fitted maximal effect
[4] = biological target: Rap guanine nucleotide exchange factor 3 (Homo sapiens) (UniProt O95398); experiment: Counterscreen qHTS for antagonist of cAMP-regulated guanine nucleotide exchange factor 3 (EPAC1) (AID 1645888);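 further: fluorescence loss as bound BODIPY-GDP is released from Rap1B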
How it was run: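 Measured: fluorescence of BODIPY-GDP bound to Rap1B, which falls as exchange proceeds. Conditions include 50 uM competing GDP, 5 and 30 min reads, and a later cAMP challenge for antagonist detection.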

| Structure (SMILES) | Potency [1] | Potency [2] | Potency [3] | Potency [4] | activation [2] | activity change, negative = inhibition [4] | outcome [3] |
| --- | --- | --- | --- | --- | --- | --- | --- |
| O=C(Nc1ccccc1C(=O)O)c1cccc(NC(=O)c2ccc(Br)o2)c1 | inactive | inactive | inactive | inactive | – | – | – |
| c1cc(-c2cc3nc(NC4CCCCC4)ccn3n2)ccc1OCCN1CCOCC1 | inactive | inactive | inactive | inactive | – | – | – |
| Cc1cccc(N(Cc2ccccc2)C(=O)CSC(C)C(=O)Nc2cc(C)on2)c1 (stereo not drawn) | inactive | inactive | 95.3 µM (active) | inactive | – | – | – |
| CN1CCN(c2cc(N3CCN(C(=O)c4ccco4)CC3)c3c4c(onc24)-c2ccccc2C3=O)CC1 | inactive | inactive | inactive | inactive | – | – | – |
| CC1CC(C)CN(C(=O)c2ccc3c(c2)N(Cc2ccccc2)CCS3)C1 (stereo not drawn) | inactive | – | inactive | – | 14.1% [at 17.1 µM, percent relative to cAMP agonist control] | 1.99% [at 30.8 µM] | – |
| CCn1c(SCC(=O)N/N=C/C=C/c2ccco2)nnc1-c1ccccc1 | inactive | inactive | inactive | inactive | – | – | – |
| CC1OC(CC(=O)O)CC2=C1C(=O)c1c(O)cccc1C2=O (stereo not drawn) | inactive | inactive | inactive | inactive | – | – | – |
| Cc1ccc(OCC(=O)Nc2ccc(C)c(S(=O)(=O)N3CCCCCC3)c2)c([N+](=O)[O-])n1 | inactive | inactive | inactive | inactive | – | – | – |
| O=C(NCCc1ccccc1)c1ccc(Cn2c(SCc3cccc(F)c3)nc3cccnc32)cc1 | inactive | inactive | inactive | inactive | – | – | – |
| CCc1cc(C(=O)Nc2ccc(S(=O)(=O)NC3=NCCCCC3)cc2)sc1C | inactive | – | inactive | – | 5.65% [at 17.1 µM, percent relative to cAMP agonist control] | 4.61% [at 30.8 µM] | – |
| CN(C)C(=O)c1cccc(-c2cnc3c(NC=O)cc(-c4ccccc4Cl)cn23)c1 | inactive | inactive | inactive | inactive | – | – | – |
| Cc1cc(O)cc(C)c1NS(=O)(=O)c1ccc2ccccc2c1 | inactive | inactive | inactive | inactive | – | – | – |
| O=S(=O)(Nc1nc2ccc(Cl)cc2s1)c1cccs1 | inactive | – | inactive | – | 0% [at 17.1 µM, percent relative to cAMP agonist control] | -17.1% [at 30.8 µM] | – |
| O=C(N/N=C/c1ccc(O)c(O)c1)c1ccc(CSc2cccc3cccnc23)cc1 | inactive | – | inactive | – | 14.6% [at 17.1 µM, percent relative to cAMP agonist control] | 41.8% [at 30.8 µM] | – |
| COc1ccc(OC)c(NC(=O)CSc2nc(O)cc(=O)n2CC(C)C)c1 | inactive | inactive | inactive | inactive | – | – | – |
| Oc1c(C2=NCCNC(C(F)(F)F)=C2)ccc2ccccc12 | inactive | inactive | inactive | inactive | – | – | – |
| CC(C)=CCC[C@H](C)C[C@@H]1Cc2[nH][nH]c(=O)c2[C@@H](c2ccc(F)cc2)O1 | inactive | – | inactive | – | 5.46% [at 17.1 µM, percent relative to cAMP agonist control] | -22.9% [at 30.8 µM] | – |
| O=C(Nc1cc(S(=O)(=O)Nc2ccc(Cl)cc2)ccc1O)c1ccc(S(=O)(=O)N2CCCCCC2)cc1 | inactive | inactive | inactive | inactive | – | – | – |
| CCOc1ccc(S(=O)(=O)Nc2ccc(F)cc2)c(C)c1C | inactive | inactive | inactive | inactive | – | – | – |
| CCOc1ccc(N2C(=O)C3Sc4[nH]c(=O)sc4C(/C=C/c4ccccc4)C3C2=O)cc1 (stereo not drawn) | inactive | – | inactive | – | 4.64% [at 17.1 µM, percent relative to cAMP agonist control] | 18.3% [at 30.8 µM] | – |
| COCCN1C(=O)c2[nH]nc(-c3ccccc3O)c2C1c1ccc(Cl)c(Cl)c1 (stereo not drawn) | inactive | inactive | inactive | inactive | – | – | – |
| CCSc1nc2c([nH]c3ccccc32)c(=O)n1-c1cccc(OC)c1 | inactive | inactive | inactive | inactive | – | – | – |
| COc1ccc(C(=O)CSc2nnc(-c3ccco3)c(-c3ccco3)n2)cc1 | inactive | inactive | inactive | inactive | – | – | – |
| COc1ccc(Cl)cc1NC(=O)CN(C)C(=O)c1cc(-c2ccncc2)nc2ccccc12 | inactive | inactive | inactive | inactive | – | – | – |
| O=C(c1ccc(Br)cc1)C(CN1CCOCC1)c1ccccc1 (stereo not drawn) | inactive | – | inactive | – | 8.74% [at 17.1 µM, percent relative to cAMP agonist control] | 16% [at 30.8 µM] | – |
| O=c1cc(-c2ccccc2)[nH]n1-c1nc2ccccc2s1 | inactive | – | inactive | – | 11.1% [at 17.1 µM, percent relative to cAMP agonist control] | 2.08% [at 30.8 µM] | – |

| Structure (SMILES) | Potency [1] | Potency [2] | Potency [3] | Potency [4] | activation [2] | activity change, negative = inhibition [4] | outcome [3] |
| --- | --- | --- | --- | --- | --- | --- | --- |
| Cc1ccccc1C(=O)Nc1sc2c(c1C(=O)N1CCCCC1)CCC(C)C2 (stereo not drawn) | inactive | inactive | inactive | inactive | – | – | – |
| O=C(/C=C/c1ccc(-c2ccccc2[N+](=O)[O-])o1)c1ccco1 | inactive | – | inactive | – | 7.95% [at 17.1 µM, percent relative to cAMP agonist control] | 9.73% [at 30.8 µM] | – |
| COc1ccc(/C=C2\C(=O)NC(=S)N2C(=O)c2ccc(F)cc2)cc1 | inactive | inactive | inactive | inactive | – | – | – |
| Cc1cccc(C(=O)OCC(=O)c2ccc(CC(=O)N3CCOCC3)s2)c1C | inactive | inactive | inactive | inactive | – | – | – |
| Oc1ccc(Cc2ccc(Cl)cc2)c(O)c1 | inactive | – | inactive | – | 7.91% [at 17.1 µM, percent relative to cAMP agonist control] | -18.2% [at 30.8 µM] | – |
| COc1cc(C2NC(=O)c3c(sc4c3CCN(C)C4)N2)cc(Br)c1OC(=O)c1ccc(C)cc1 (stereo not drawn) | inactive | inactive | – | inactive | – | – | inactive [at 12.7 µM] |
| CCOC(=O)C1=C(C)NC(C)=C(C(=O)OCC)C1c1cccc([N+](=O)[O-])c1 | inactive | – | inactive | – | 8.4% [at 17.1 µM, percent relative to cAMP agonist control] | 3.16% [at 30.8 µM] | – |
| COc1ccc(-c2cc(C(F)(F)F)c3c(n2)sc2c(O)cc(=O)[nH]c23)c(OC)c1 | inactive | inactive | inactive | inactive | – | – | – |
| O=C1Cc2ccccc2C(=O)N1 | inactive | inactive | inactive | inactive | – | – | – |
| Cc1ccc(-n2nc3ccc(NC(=O)/C=C/c4ccco4)cc3n2)cc1C | inactive | inactive | inactive | inactive | – | – | – |
| Cc1ccccc1NC(=O)c1sc2nc(-c3cc4ccccc4oc3=O)[nH]c(=O)c2c1C | inactive | inactive | – | inactive | – | – | inactive; activator; fitted 0.8492 uM [at 12.7 µM] |
| N#Cc1c(NC(=O)CSc2ncnc3sccc23)oc(-c2ccco2)c1-c1ccco1 | inactive | inactive | 84.9 µM (active) | inactive | – | – | – |
| CCOC(=O)c1ccc(NC(=O)c2c(NCc3cccs3)sc3c2CCCCC3)cc1 | inactive | inactive | – | inactive | – | – | inactive [at 12.7 µM] |
| Cc1ccc(OCC(=O)Nc2ccc(Cl)c(-c3nc4ccccc4[nH]3)c2)cc1C | inactive | inactive | – | inactive | – | – | inactive [at 12.7 µM] |
| Cc1ccc(O)c(-c2n[nH]c3c2C(c2ccccc2F)N(Cc2ccco2)C3=O)c1 (stereo not drawn) | inactive | inactive | inactive | inactive | – | – | – |
| CC1=NN(c2ccccc2)C(=O)C1C(=O)c1cc([N+](=O)[O-])cc([N+](=O)[O-])c1 (stereo not drawn) | inactive | inactive | inactive | inactive | – | – | – |
| O=C(CSc1nnc(-c2cnccn2)n1Cc1ccco1)c1ccc(Cl)cc1 | inactive | inactive | inactive | inactive | – | – | – |
| CS/C(=C\C(=O)c1ccco1)Nc1ccccc1Cl | inactive | inactive | inactive | inactive | – | – | – |
| COC(=O)C1(C)CC1(c1ccccc1)c1ccccc1 (stereo not drawn) | inactive | – | inactive | – | 12.4% [at 17.1 µM, percent relative to cAMP agonist control] | 1.55% [at 30.8 µM] | – |
| Nc1ccc2c(c1)C(=O)C(=O)c1ccccc1-2 | inactive | inactive | inactive | inactive | – | – | – |
| O=C(CCCn1c(SCC(=O)c2ccc(O)c(O)c2)nc2ccccc2c1=O)NCC1CCCO1 (stereo not drawn) | inactive | inactive | inactive | inactive | – | – | – |
| O=C(NCc1ccc2c(c1)CCN2C(=O)c1ccccc1)Nc1cccc(C(F)(F)F)c1 | inactive | inactive | inactive | inactive | – | – | – |
| Cc1ccc2[nH]cc(C(c3ccccc3)c3ccc(Cl)s3)c2c1 (stereo not drawn) | inactive | inactive | inactive | inactive | – | – | – |
| COc1ccc(NC(=O)CSc2nc(O)cc(=O)n2-c2ccc(OC)cc2)cc1 | inactive | inactive | inactive | inactive | – | – | – |
| Cc1ccc(Cl)cc1N1CCN(C(=O)c2ccc(C)c(-n3c(C)nc4cccnc43)c2)CC1 | inactive | inactive | – | inactive | – | – | inactive [at 12.7 µM] |
| CC(NC(=O)/C(C#N)=C/c1ccc([N+](=O)[O-])o1)c1ccccc1 (stereo not drawn) | inactive | – | inactive | – | 5.83% [at 17.1 µM, percent relative to cAMP agonist control] | 20.7% [at 30.8 µM] | – |

Reference: PubChem BioAssay (NCATS)
